Laboratory results reported in PubChem BioAssay (Tox21).
Results filed as inconclusive are left out. Calls of active or inactive are those of the source. Calls follow the shape of the dose curve; as a rule, active = well fitted curve in the direction sought with a large enough effect in the repeat runs; inconclusive = weak or mixed curves; inactive = no such curve, though single readings can be large; an effect the other way counts as inactive or inconclusive.

Tests used:
[1] = qHTS RealTime-Glo MT Cell Viability Assay in HEK293 cells - 32 hour (AID 1224868); settings: RealTime-Glo luminescence; series mostly up to 76.8 µM; also: top concentration of the series differs between compounds; nearly all actives have a fitted effect of over 50% in size
Summary of the method: (§1)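 HEK293 cells seeded with NanoLuc/prosubstrate reagent, rested 5 h at 37 C, then dosed and kept at 37 C up to 40 h. Nonlytic real-time luminescence from viable cells read at 0, 8, 16, 24, 32 and 40 h.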

[2] = A CellTox Green Cytotoxicity Assay to monitor cytotoxicity in HEK293 cells - 0 hour (AID 1224869); settings: CellTox Green fluorescence; series mostly up to 76.8 µM; also: nearly all actives have a fitted effect of over 50% in size
Summary of the method: (§2)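 HEK293 cells premixed with CellTox Green dye were seeded at 600 cells/well and left 5 h at 37 C/5% CO2 before pin transfer of 23 nL compound in DMSO. Fluorescence from dye bound to dead-cell DNA was read during 40 h treatment.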

[3] = qHTS RealTime-Glo MT Cell Viability Assay in HepG2 cells - 40 hour (AID 1224870); settings: RealTime-Glo luminescence; series mostly up to 76.8 µM; also: nearly all actives have a fitted effect of over 50% in size
Summary of the method: (§3)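 HepG2 cells mixed with RealTime-Glo MT reagents (NanoLuc plus cell-permeant prosubstrate) were seeded at 600 cells/well, incubated 5 h at 37 C/5% CO2, then pinned with compounds in DMSO; nonlytic luminescence tracked viability during 40 h treatment.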

[4] = A CellTox Green Cytotoxicity Assay to monitor cytotoxicity in HEK293 cells - 40 hour (AID 1224871); settings: CellTox Green fluorescence; series mostly up to 76.8 µM; also: nearly all actives have a fitted effect of over 45% in size
Summary of the method: as §2

[5] = qHTS RealTime-Glo MT Cell Viability Assay in HepG2 cells - 8 hour (AID 1224873); settings: RealTime-Glo luminescence; series mostly up to 76.8 µM; also: nearly all actives have a fitted effect of over 55% in size
Summary of the method: as §3

[6] = qHTS RealTime-Glo MT Cell Viability Assay in HEK293 cells - 40 hour (AID 1224874); settings: RealTime-Glo luminescence, stronger effect = lower value; also: nearly all actives have a fitted effect of over 50% in size
Summary of the method: (§4)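 HEK293 cells mixed with RealTime-Glo reagents (NanoLuc plus cell-permeant prosubstrate) at 600 cells/well, preincubated 5 h at 37 C/5% CO2, then given 23 nL compound in DMSO. Nonlytic luminescence from viable cells was read at 0, 8, 16, 24, 32 and 40 h.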

[7] = A CellTox Green Cytotoxicity Assay to monitor cytotoxicity in HEK293 cells - 24 hour (AID 1224875); settings: CellTox Green fluorescence; series mostly up to 76.8 µM; also: nearly all actives have a fitted effect of over 45% in size
Summary of the method: as §2

[8] = A CellTox Green Cytotoxicity Assay to monitor cytotoxicity in HepG2 cells - 16 hour (AID 1224876); settings: CellTox Green fluorescence; series mostly up to 76.8 µM; also: nearly all actives have a fitted effect of over 45% in size
Summary of the method: (§5)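 HepG2 cells were seeded together with the CellTox Green dye at 600 cells/well, left 5 h at 37 C/5% CO2, then given compounds in DMSO. Fluorescence from dye bound to dead-cell DNA was read repeatedly over 40 h of treatment at 37 C.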

[9] = qHTS RealTime-Glo MT Cell Viability Assay in HepG2 cells - 32 hour (AID 1224877); settings: RealTime-Glo luminescence; series mostly up to 76.8 µM; also: nearly all actives have a fitted effect of over 55% in size
Summary of the method: (§6)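 HepG2 cells (600/well) were dispensed with RealTime-Glo reagents, incubated 5 h at 37 °C, then treated with compounds in DMSO for up to 40 h. Nonlytic NanoLuc luminescence reflecting viable cells was read at each stated time point.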

[10] = A CellTox Green Cytotoxicity Assay to monitor cytotoxicity in HepG2 cells - 24 hour (AID 1224878); settings: CellTox Green fluorescence; series mostly up to 76.8 µM; also: nearly all actives have a fitted effect of over 45% in size
Summary of the method: as §5

[11] = A CellTox Green Cytotoxicity Assay to monitor cytotoxicity in HepG2 cells - 40 hour (AID 1224879); settings: CellTox Green fluorescence; series mostly up to 76.8 µM; also: nearly all actives have a fitted effect of over 40% in size; also: potency is read from the fitted curve at half-maximal effect
Summary of the method: as §5

[12] = qHTS RealTime-Glo MT Cell Viability Assay in HEK293 cells - 0 hour (AID 1224880); settings: RealTime-Glo luminescence; series mostly up to 76.8 µM
Summary of the method: as §4

[13] = A CellTox Green Cytotoxicity Assay to monitor cytotoxicity in HEK293 cells - 32 hour (AID 1224881); settings: CellTox Green fluorescence; series mostly up to 76.8 µM; also: nearly all actives have a fitted effect of over 40% in size
Summary of the method: as §2

[14] = A CellTox Green Cytotoxicity Assay to monitor cytotoxicity in HepG2 cells - 0 hour (AID 1224882); settings: CellTox Green fluorescence; series mostly up to 76.8 µM; also: nearly all actives have a fitted effect of over 35% in size
Summary of the method: as §5

[15] = A CellTox Green Cytotoxicity Assay to monitor cytotoxicity in HepG2 cells - 32 hour (AID 1224883); settings: CellTox Green fluorescence; series mostly up to 76.8 µM; also: nearly all actives have a fitted effect of over 50% in size
Summary of the method: as §5

[16] = A CellTox Green Cytotoxicity Assay to monitor cytotoxicity in HEK293 cells - 8 hour (AID 1224884); settings: CellTox Green fluorescence; series mostly up to 76.8 µM; also: nearly all actives have a fitted effect of over 35% in size
Summary of the method: as §2

[17] = qHTS RealTime-Glo MT Cell Viability Assay in HepG2 cells - 16 hour (AID 1224885); settings: RealTime-Glo luminescence; series mostly up to 76.8 µM; also: nearly all actives have a fitted effect of over 50% in size
Summary of the method: as §6

[18] = qHTS RealTime-Glo MT Cell Viability Assay in HEK293 cells - 24 hour (AID 1224886); settings: RealTime-Glo luminescence; series mostly up to 76.8 µM
Summary of the method: as §1

[19] = qHTS RealTime-Glo MT Cell Viability Assay in HEK293 cells - 8 hour (AID 1224887); settings: RealTime-Glo luminescence; series mostly up to 76.8 µM
Summary of the method: as §4

[20] = qHTS RealTime-Glo MT Cell Viability Assay in HEK293 cells - 16 hour (AID 1224872); settings: RealTime-Glo luminescence; series mostly up to 76.8 µM
Summary of the method: as §1
% is scaled to controls: 0 for no effect and ±100 for the full control effect.

CC(C)CC(O)Cc1ccccc1 (stereo not given)
inactive: outcome [1] | outcome [2] | outcome [3] | Potency [4] | outcome [5] | max response [6] 1.47% | Potency [7] | Potency [8] | outcome [9] | Potency [10] | Potency [11] | Potency [12] | Potency [13] | Potency [14] | Potency [15] | Potency [16] | outcome [17] | outcome [18] | outcome [19]

CCCC(C)C(O)CC (stereo not given)
inactive: outcome [1] | outcome [2] | outcome [3] | Potency [4] | outcome [20] | max response [6] 14.3% | Potency [7] | Potency [8] | outcome [9] | Potency [10] | Potency [12] | Potency [13] | Potency [14] | Potency [15] | outcome [17] | outcome [18] | outcome [19]

NS(=O)(=O)c1cc2c(cc1C(F)(F)F)NCNS2(=O)=O
inactive: outcome [1] | outcome [2] | outcome [3] | Potency [4] | outcome [20] | max response [6] 14.4% | Potency [7] | Potency [8] | outcome [9] | Potency [10] | Potency [11] | Potency [12] | Potency [13] | Potency [14] | Potency [15] | Potency [16] | outcome [17] | outcome [18] | outcome [19]

O=C(O)COc1ccc2ccccc2c1
inactive: outcome [1] | outcome [2] | outcome [3] | Potency [4] | outcome [5] | max response [6] 1.62% | Potency [7] | Potency [8] | outcome [9] | Potency [10] | Potency [11] | Potency [12] | Potency [13] | Potency [14] | Potency [15] | Potency [16] | outcome [17] | outcome [18]

C=C(C)C(=O)OCCCC
inactive: outcome [1] | outcome [2] | outcome [3] | Potency [4] | outcome [20] | Potency [7] | Potency [8] | outcome [9] | Potency [10] | Potency [11] | Potency [12] | Potency [13] | Potency [14] | Potency [15] | Potency [16] | outcome [17] | outcome [18] | outcome [19]

CCCCCCCCCCCCCCCC(=O)OC
inactive: activity change, negative = cytotoxic [1] -0.272% [at 15.8 µM] | cytotoxicity [2] -0.154% [at 15.8 µM] | activity change, negative = cytotoxic [3] 16.9% [at 15.8 µM] | cytotoxicity increase [4] -6.02% [at 15.8 µM] | viability change, negative = cytotoxic [5] -11% [at 15.8 µM] | max response [6] -0.62% | activity change [7] -1.12% [at 15.8 µM, stronger effect = higher value] | cytotoxicity increase [8] -17.1% [at 15.8 µM] | activity change, negative = cytotoxic [9] 6.89% [at 15.8 µM] | cytotoxicity [10] -19.7% [at 15.8 µM] | cytotoxicity increase [11] -22.4% [at 15.8 µM] | activity change, negative = cytotoxicity [12] -3.44% [at 15.8 µM] | cytotoxicity increase [13] -5.35% [at 15.8 µM] | cytotoxicity [14] -12.7% [at 15.8 µM] | cytotoxicity increase [15] -21.5% [at 15.8 µM] | cytotoxicity increase [16] -3.06% [at 15.8 µM] | activity change, negative = cytotoxic [17] -7.62% [at 15.8 µM] | activity change, negative = cytotoxicity [18] -2.1% [at 15.8 µM] | activity change, negative = cytotoxicity [19] 0.781% [at 15.8 µM]

O=C1CCCc2c(O)cccc21
active: Potency [11] 9.52 µM
inactive: outcome [1] | outcome [2] | outcome [3] | Potency [4] | outcome [20] | max response [6] 3.41% | Potency [7] | Potency [8] | outcome [9] | Potency [10] | Potency [12] | Potency [13] | Potency [14] | Potency [16] | outcome [17] | outcome [18] | outcome [19]

CCCCCC(=O)CC
inactive: outcome [1] | outcome [2] | outcome [3] | Potency [4] | outcome [5] | max response [6] 19.7% | Potency [7] | Potency [8] | outcome [9] | Potency [10] | Potency [11] | Potency [12] | Potency [13] | Potency [14] | Potency [15] | Potency [16] | outcome [17] | outcome [18] | outcome [19]

C=C(C)C(=O)OCCOC1CC2CC1C1C=CCC21 (stereo not given)
inactive: outcome [1] | outcome [2] | outcome [3] | Potency [4] | outcome [5] | max response [6] 0.272% | Potency [7] | Potency [8] | outcome [9] | Potency [10] | Potency [11] | Potency [12] | Potency [13] | Potency [14] | Potency [15] | Potency [16] | outcome [17] | outcome [18] | outcome [19]

Cc1cc(N)no1
inactive: outcome [1] | outcome [2] | outcome [3] | Potency [4] | outcome [20] | max response [6] 13.5% | Potency [7] | outcome [9] | Potency [10] | Potency [12] | Potency [13] | Potency [14] | Potency [15] | Potency [16] | outcome [17] | outcome [18] | outcome [19]

C[C@]12C=CC(=O)C=C1[C@@H](F)C[C@@H]1[C@@H]2[C@@H](O)C[C@@]2(C)[C@H]1CC[C@]2(O)C(=O)CO
inactive: outcome [1] | outcome [2] | outcome [3] | Potency [4] | outcome [20] | max response [6] -0.454% | Potency [7] | Potency [8] | outcome [9] | Potency [10] | Potency [11] | Potency [13] | Potency [14] | Potency [15] | Potency [16] | outcome [17] | outcome [18] | outcome [19]

CCN(CC)CC
inactive: outcome [1] | outcome [2] | outcome [3] | Potency [4] | outcome [20] | max response [6] -12.9% | Potency [7] | Potency [8] | outcome [9] | Potency [10] | Potency [11] | Potency [12] | Potency [13] | Potency [14] | Potency [15] | Potency [16] | outcome [17] | outcome [18] | outcome [19]
